# Assay results: PubChem BioAssay (EPA / NIEHS)
# Active and inactive are the calls of the source. How the source made its calls: active means hit-call score of the fitted dose curve at least 0.9, where 1 is the maximum; inactive means score below 0.9.
# Assay: CCTE_Shafer_MEA_acute_per_network_burst_spike_number_mean: CCTE's Neural Acute Assay for Average Number of Spikes in a Network Burst, Shafer Lab (AID 2284019)
# Protocol: CCTE_Shafer_MEA_acute assay is conducted using Axion Biosystems 48 well microelectrode array (MEA) plates and Maestro recording system. Each well of the MEA plate contains a grid of 16 microelectrodes embedded in the culture surface. Electrically active cells, such as neurons, can be cultured over the electrodes, and electrical activity in these cells can be recorded extracellularly. The spontaneous firing of neurons is captured from each electrode on a microsecond timescale providing both temporally and spatially precise data. […] The CCTE_Shafer_MEA_acute assay uses primary cultures of rat cortical neurons. As these cultures mature over time, neural networks develop functional activity and form cohesive networks in which electrical activity can be highly coordinated. Baseline 40-minute recordings are made on days post-plating 13 or 15, followed by a secondary 40-minute recording after chemical exposure.CCTE_Shafer_MEA_acute_per_network_burst_spike_number_mean is a component of the CCTE_Shafer_MEA_acute assay. It measures the average number of spikes (action potential firings) in a network burst (temporally-clustered group of spikes across multiple electrodes) as the total number of spikes in a network burst divided by the number of network bursts during a recording in a microelectrode array (MEA) using Axion Biosystems Maestro 768 channel amplifier with the AxIS adaptive spike detector. The recordings before and after chemical treatment are used to calculate a percent change in the mean number of spikes in a network burst in each well.Data from the assay component CCTE_Shafer_MEA_acute_per_network_burst_spike_number_mean was analyzed into 1 assay endpoint. This assay endpoint, CCTE_Shafer_MEA_acute_per_network_burst_spike_number_mean, was analyzed in the negative analysis fitting direction relative to DMSO as the negative control and baseline of activity. Using a type of functional reporter, gain or loss-of-signal activity can be used to understand electrical activity.
# Spontaneous activity in the cortical cultures was recorded using an Axion Biosystems Maestro 768 channel amplifier and Axion Integrated Studios (AxIS) v1.8 (or later) software. The amplifier recorded from all channels simultaneously (gain = 1200 x; sampling rate = 12.5 kHz/channel): raw signals were filtered with a Butterworth band-pass filter (300-5000 Hz), which filters out slower local field potentials leaving only fast potentials, i.e., "spikes", arising from extracellular currents associated with action potentials (Pine 2006; Wheeler and Nam 2011). On-line spike detection of filtered signals was conducted with the AxIS adaptive spike detector, using a threshold of 8x the root mean squared (rms) noise on each channel. Any electrodes with rms noise levels greater than 5 uV were grounded (e.g., no data were recorded). Once grounded, an electrode was grounded for the duration of the experiment. All recordings were conducted at 37 C. Wells were deemed usable if on the day of the exposure >/= 10 electrodes were active (defined as >/= 5 spikes/min). On DIV 13 or 15, a minimum of three wells from one cortical culture preparation were treated with each compound (0.03-40 uM). Prior to recording baseline activity, each mwMEA plate was placed in the Maestro at 37 C and allowed to sit for 20 min while firing rates stabilized. Baseline activity (40 min) was recorded before the addition of each compound. An additional 40 min of spontaneous activity was recorded in the presence of each compound. Changes in network parameters relative to baseline were assessed following compound treatment.
SMILES,outcome,AC50
O=C1OC(c2ccc(O)cc2)(c2ccc(O)cc2)c2ccccc21,inactive,
Nc1nc(=S)c2[nH]cnc2[nH]1,,17.1 µM (active)
CC1=C(C)S(=O)(=O)CCS1(=O)=O,inactive,
Oc1ccc(O)cc1,inactive,
COc1ccc(OC(F)(F)F)cc1CN[C@H]1CCCN[C@H]1c1ccccc1,,2.07 µM (active)
CCN(CC)CCOc1ccc(C(=C(Cl)c2ccccc2)c2ccccc2)cc1,inactive,
CC(C)COC(=O)CCCCC(=O)OCC(C)C,inactive,
CN(C)C(=O)NC1(c2ccccc2)CCN(CCC[C@]2(c3ccc(Cl)c(Cl)c3)CCCN(C(=O)c3ccccc3)C2)CC1,inactive,
CSc1ccc(Oc2ccc(S(N)(=O)=O)cc2CN(C)C)cc1C,inactive,
Cc1cc(Cc2ccc(N)c(C)c2)ccc1N,inactive,
Cc1c(C)c2c(c(C)c1O)CCC(C)(COc1ccc(CC3SC(=O)NC3=O)cc1)O2 (stereo not drawn),,3.02 µM (active)
O=C(O)CN(CC(=O)O)CC(=O)O,inactive,
NC(=Nc1ccccc1)Nc1ccccc1,inactive,
OCC(CO)n1cnc(-c2ccc(F)cc2)c1-c1ccnc(Oc2ccccc2)n1,inactive,
CN(C)CCCN1c2ccccc2Sc2ccc(Cl)cc21,inactive,
CN(C)C(=O)NC1(c2ccccc2)CCN(CC[C@@]2(c3ccc(F)c(F)c3)CN(C(=O)c3ccccc3)CCO2)CC1,inactive,
C/C=C/c1ccc(OC)cc1,inactive,
COC(=O)[C@H]1[C@H]2C[C@@H]3c4[nH]c5cc(OC)ccc5c4CCN3C[C@H]2C[C@@H](OC(=O)c2cc(OC)c(OC)c(OC)c2)[C@@H]1OC,,0.808 µM (active)
O=C(N[C@@H](c1ccccc1)[C@@H]1CCCCN1)c1cccc(C(F)(F)F)c1Cl,inactive,
c1ccc2occc2c1,inactive,
Cc1cc(SC2=C(O)C[C@@](CCc3ccc(N)cc3)(C(C)C)OC2=O)c(C(C)(C)C)cc1CO,inactive,
CCCCC(CC)COP(=O)(OCC(CC)CCCC)OCC(CC)CCCC (stereo not drawn),inactive,
Cc1ccc(-c2cc(C(F)(F)F)nn2-c2ccc(S(N)(=O)=O)cc2)cc1,inactive,
CCc1cc(C2=C(C(=O)O)N(c3ccccc3C(F)(F)F)S(=O)(=O)c3ccccc32)cc2c1OCO2,inactive,
Cc1ccc(C(C)(C)C)c(O)c1,inactive,
CC(C)NCC(O)c1ccc(O)c(O)c1 (stereo not drawn),inactive,
CCCC(=O)O,inactive,
CC(N)=O,inactive,
